Screens (PubChem)
GPR151 ag: activators of human GPR151, primary screen, cell-based, PathHunter beta-arrestin, luminescence; G-protein coupled receptor 151 (Homo sapiens), Q8TDV0; PathHunter beta-arrestin GPR151 cells; activation, % at 11.2 µM; 650,000 compounds, 1% hits; in the data active = activation above about 4.9%
MITF inh: MITF inhibitors, primary screen, biochemical, AlphaScreen, human. Microphthalmia-associated transcription factor (Homo sapiens), O75030. AlphaScreen MITF homodimerization, bead proximity signal. inhibition, % at 2.6 µM. 650,000 compounds, 0.91% hits. AID 1259374, 2018; in the data active = inhibition above about 50%
FBW7 activator: FBW7 E3 ligase activators, primary screen, biochemical, AlphaScreen, human. 650,000 compounds, 0.13% hits. AlphaScreen FBW7–phospho-cyclin E peptide binding, activator screen. F-box/WD repeat-containing protein 7 (Homo sapiens), Q969H0. normalized activity (activation), % at 26.1 µM; in the data active = normalized activity above about 1.9%;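 also: purified mutant Fbw7 with reduced substrate affinity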
Target sequence (Q969H0 whole entry, looked up): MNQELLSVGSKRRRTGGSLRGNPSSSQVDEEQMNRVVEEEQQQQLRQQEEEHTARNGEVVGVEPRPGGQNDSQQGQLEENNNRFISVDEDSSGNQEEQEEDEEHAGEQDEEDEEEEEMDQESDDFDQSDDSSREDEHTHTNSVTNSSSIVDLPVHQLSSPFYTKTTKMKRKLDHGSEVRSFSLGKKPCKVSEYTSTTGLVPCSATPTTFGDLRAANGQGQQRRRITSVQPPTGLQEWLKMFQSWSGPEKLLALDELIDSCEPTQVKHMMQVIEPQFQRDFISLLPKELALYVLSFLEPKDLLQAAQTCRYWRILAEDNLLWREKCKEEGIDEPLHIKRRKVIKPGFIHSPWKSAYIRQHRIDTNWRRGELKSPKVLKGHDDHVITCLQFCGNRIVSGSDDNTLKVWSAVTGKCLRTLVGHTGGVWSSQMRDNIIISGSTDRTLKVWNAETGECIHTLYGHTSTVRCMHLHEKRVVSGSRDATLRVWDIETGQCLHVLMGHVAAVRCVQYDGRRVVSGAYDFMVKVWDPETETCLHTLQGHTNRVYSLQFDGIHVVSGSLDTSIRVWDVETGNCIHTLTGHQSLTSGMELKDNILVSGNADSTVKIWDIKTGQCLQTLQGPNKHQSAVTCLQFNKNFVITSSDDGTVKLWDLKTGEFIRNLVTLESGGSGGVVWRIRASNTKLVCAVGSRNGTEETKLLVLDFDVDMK
TEAD-YAP block: TEAD-YAP interaction inhibition, primary screen, TEAD-YAP interaction inhibitor project, luminescence, HEK-TIYL cells. 640,000 compounds, 1.4% hits. TEAD-Gal4/YAP UAS-luciferase luminescence. inhibition, % at 9.12 µM; in the data active = inhibition above about 32%
MITF inh conf: MITF inhibitors, retest of hits, confirmation, biochemical, AlphaScreen, triplicate | shares compounds with MITF inh | AlphaScreen MITF homodimerization, biotin/His-MITF beads | inhibition, % at 2.6 µM | 4,700 compounds, 16% hits | AID 1259372, 2018;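 active = inhibition above a cutoff derived from the DMSO control wells, cut at about 28% in these data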;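 also: inhibitors lower the bead chemiluminescence by keeping MITF from dimerizing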
AS interf DR: AlphaScreen optical interference compounds, dose response, counter-screen, biochemical, HTS; IC50, µM; shares compounds with MITF inh; AID 1259373, 2018; 480 compounds, 6% hits; AlphaScreen optical interference counterscreen, cell-free; call rule not given here
AlphaScreen intf2: AlphaScreen optical interference compounds, counter-screen for MITF inhibitor project, biochemical, triplicate. shares compounds with MITF inh. LysRS AlphaScreen counterscreen, signal interference. inhibition, % at 2.6 µM. 4,700 compounds, 7.6% hits. AID 1259376, 2018;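 active = inhibition above a cutoff derived from the DMSO control wells, cut at about 30% in these data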
Numbers stand for hits; i = inactive; nt = no result shown. Shown are actives, neighbours in structure and some others; about 3.5% of the full set was active somewhere.

SMILES | GPR151 ag | MITF inh | FBW7 activator | TEAD-YAP block | MITF inh conf | AlphaScreen intf2 | others
CCCc1nc2ccccc2c(NC(=O)CN2CCCC2)c1CC | i | 81 | i | i | i | i
COc1cc(CN2CCN(Cc3ccc(OC)c(OC)c3OC)CC2)cc(OC)c1 | i | 70 | i | i | i | i
CCc1c(C)nc2c(-c3ccc(F)cc3)c(C)[nH]n2c1=O | i | i | i | i | nt | nt
c1ccc(C2CCC(NCCc3ccccn3)CC2)cc1 (stereo unspecified) | i | 58.7 | i | i | i | i
O=Cc1cccc(OCCCn2cnc3ccccc32)c1 | i | 66 | i | i | i | i
CCS(=O)(=O)N1CCN(C(C)CCc2ccccc2)CC1 (stereo unspecified) | i | 51.1 | i | i | i | i
O=C(c1cccs1)N1CCN(c2ccc([N+](=O)[O-])cc2F)CC1 | i | 62.2 | i | i | i | i
Cc1ccc(Oc2ccc(-c3cnc4ccccc4n3)cc2[N+](=O)[O-])c(-n2nc3ccccc3n2)c1 | i | i | i | i | nt | nt
CCCNc1nnnc2c1cnn2-c1ccccc1 | i | i | i | i | nt | nt
Cc1onc(-c2ccccc2Cl)c1C(=O)Nc1cccc2ccc(-n3ccnc3)nc12 | i | i | i | i | nt | nt
COc1ccc(C=O)cc1OC(=O)c1ccccc1 | i | i | i | i | nt | nt
CC(/C=N/NC(=O)CN1CCN(C)CC1)=C\c1ccccc1 | i | 73 | i | i | i | i
CCn1c2ccccc2c2cc(CN3CCN(Cc4cc(OC)c(OC)cc4OC)CC3)ccc21 | i | 69 | i | i | i | i
CC(C)(C)CC(C)(C)NC(=O)c1cccc([N+](=O)[O-])c1 | i | 70 | i | i | i | i
Brc1ccc(-n2cc(-c3ccccc3)c3c(N4CCN(c5ccccc5)CC4)ncnc32)cc1 | i | i | i | i | nt | nt
CCOc1cccc(OCCOCCNC(C)(C)C)c1 | i | 67 | i | i | i | i
O=C(NCC1CCCN(Cc2ccc(OCc3ccccc3)cc2)C1)c1cccnc1 (stereo unspecified) | i | 51 | i | i | i | i
CCOc1ccc(NC(=O)c2cccc(-n3ncc4cc(Nc5ccccc5F)ccc43)c2)cc1OCC | i | i | i | i | nt | nt
OC(CNCCCn1ccnc1)COc1ccccc1 (stereo unspecified) | i | 75 | i | i | i | i
COc1cccc(CN2CCN(C3CCCCCC3)CC2)c1OC | i | 71.0 | i | i | i | i
O=C(CSc1cccc[n+]1[O-])N1CCC(Cc2ccccc2)CC1 | i | i | i | i | nt | nt
CCc1ccc(CN2CCN(S(=O)(=O)Cc3ccccc3)CC2)cc1 | i | 60.0 | i | i | i | i
O=C1NC(=S)N/C1=C\c1ccc([N+](=O)[O-])o1 | i | 67 | i | i | 67 | i | AS interf DR=i
COc1ccc(CN2CCN(Cc3ccncc3)CC2)c(OC)c1OC | i | 62 | i | i | i | i
CCOC(=O)C(Cl)NNc1ccccc1[N+](=O)[O-] (stereo unspecified) | i | 72 | i | i | i | i
SMILES | GPR151 ag | MITF inh | FBW7 activator | TEAD-YAP block | MITF inh conf | AlphaScreen intf2 | others
CCN(CC)CCN1CC(c2ccccc2)CC1=O (stereo unspecified) | i | 58 | i | i | i | i
CCOc1ccc(/C=C2/N=C(c3cccc(F)c3)OC2=O)cc1 | i | i | i | i | nt | nt
CCOc1ccccc1NC(=O)C1c2ccccc2C(=O)N(C)C1c1ccc(OC)cc1 (stereo unspecified) | i | i | i | i | nt | nt
O=C(O)c1cccc(-n2cccc2/C=C2/NC(=O)N(c3ccc(Cl)cc3)C2=O)c1 | i | 60.9 | i | i | 35.5 | i | AS interf DR=i
O=C1N[C@@H](Cc2ccc(O)cc2)C(=O)N2CCN(C(=O)NC3CCCCC3)C[C@H]12 | i | 69.8 | i | i | 69.2 | i | AS interf DR=i
Cc1nc(N2CCCC(NCc3ccccc3F)CC2)nc2ccc(F)cc12 (stereo unspecified) | i | i | i | i | nt | nt
CCc1ccc(CN2CCN(C3CCC(C)CC3)CC2)cc1 (stereo unspecified) | i | 68.7 | i | i | i | i
CCOC(=O)N1CCN(CC(=O)N2c3ccccc3CC2C)CC1 (stereo unspecified) | i | 67 | i | i | i | i
Cc1cccc(NS(=O)(=O)c2nnc(NC(=O)c3ccccc3F)s2)c1 | i | i | i | i | nt | nt
CN(C)C(CNCC(=O)NC1CCCc2ccccc21)c1ccccc1 (stereo unspecified) | i | 76 | i | i | i | 56
CCOC(=O)CC(=O)CSc1nc2c(sc(=S)n2CCc2ccccc2)c(=O)n1-c1ccccc1OC | i | i | i | i | nt | nt
COc1cc(C2/C(=C(/O)c3ccc(Cl)cc3)C(=O)C(=O)N2CCO)ccc1O (stereo unspecified) | i | i | i | i | nt | nt
O=C(c1cccc(Cl)c1)N1CCN(Cc2ccccc2F)CC1 | i | 59 | i | i | i | i
O=C(CSc1nc2[nH]ncc2c(=O)n1-c1cccc(C(F)(F)F)c1)Nc1ccc2c(c1)OCCO2 | i | i | i | i | nt | nt
CC(=O)Nc1ccc(C(=O)NCC(=O)OCc2cccc([N+](=O)[O-])c2)cc1 | i | i | i | i | nt | nt
O=C1C2C(C(=O)N1c1ccc(Br)cc1)C1C=CC2C12CC2 (stereo unspecified) | i | i | i | i | nt | nt
COc1ccccc1/C=c1\sc2n(c1=O)C(N)=C(C#N)C(c1ccccc1OC)C=2C#N (stereo unspecified) | i | i | i | i | nt | nt
O=[N+]([O-])c1cc(C(F)(F)F)ccc1NCCNCCO | i | i | i | i | nt | nt
COc1ccc(C(CC(=O)Nc2ccccc2)N2Cc3ccccc3C2=O)cc1 (stereo unspecified) | i | i | i | i | nt | nt
O=C(NNc1ncnc(NNC(=O)c2ccncc2)c1[N+](=O)[O-])c1ccncc1 | i | 65 | i | i | 66 | 100
COCc1cc(C)nc(SCCN(C)C)c1C#N | i | 51.2 | i | i | i | i
COc1ccc(CN2CCN(Cc3ccc(C(F)(F)F)cc3)CC2)cc1 | i | 86 | i | i | i | i
CCNc1nc(Nc2ccc(NC(C)=O)cc2)c2ncn(Cc3ccc(C(F)(F)F)cc3)c2n1 | i | i | i | i | nt | nt
O=C1C(c2sc3ccccc3c2O)=Nc2ccccc21 | i | i | i | i | nt | nt
CN1CCCN(Cc2c(F)cccc2F)CC1 | i | 78 | i | i | i | i
